Results from PubChem BioAssay (NCATS).
Records with an inconclusive call do not appear. A call without a number means that no potency is given here. Calls of active or inactive are those of the source. Calls come from the whole dose curve; as a rule, active = well fitted curve in the direction sought with a large enough effect; inconclusive = small, poorly fitted or top-dose-only effect, or another doubt; inactive = no such curve, though single readings can be large; an effect the other way counts as inactive or inconclusive.

Assays:
[1] = Identifying Small Molecule Inhibitors of Pancreatic Cancer Stem Cells (SN12C, Adherent) (AID 1259358);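 note: cell survival measured after 48 h of compound exposure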
Outline: (§1)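 Viability is scored by CellTiter-Glo luminescence 48 h after dosing, expressed as percent activity against vehicle and no-cell references. Spheroid formats rely on cells cultured 14 days in stem cell media beforehand.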

[2] = Identifying Small Molecule Inhibitors of Pancreatic Cancer Stem Cells (A2780, Spheroid) (AID 1259357); conditions: Potency: A2780 spheroid viability; note: potency is the fitted concentration of half-maximal effect;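 note: spheroids pre-formed over 14 days in stem cell medium on hydrogel; compound exposure lasted 48 h before the ATP luminescence read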
Outline: (§2)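 Endpoint: ATP-based luminescence, 48 h drug exposure. Bortezomib at 9.2 uM final as full-kill control; DMSO vehicle as negative control; activity normalized between vehicle and cell-free wells.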

[3] = Identifying Small Molecule Inhibitors of Pancreatic Cancer Stem Cells (Panc1, Spheroid) (AID 1259359);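 note: potency is the fitted concentration of half-maximal effect; compound exposure lasted 48 h before reading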
Outline: as §1

[4] = Identifying Small Molecule Inhibitors of Pancreatic Cancer Stem Cells (SN12C, Spheroid) (AID 1259360); conditions: Potency: SN12C spheroid viability; note: potency is the fitted concentration of half-maximal effect
Outline: as §2

[5] = qHTS Screen of the MIPE 4.0 Collection Against Ewings Sarcoma (TC32) (AID 1259256); note: nearly all actives have a fitted effect of over 45% in size; note: potency is the fitted concentration of half-maximal effect
Outline: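 Compound titrations go onto adherent log-phase cells 4 h after seeding, incubate 48 h at 37C, then CellTiter-Glo luminescence reports viability relative to DMSO and cell-free controls.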

[6] = P-glycoprotein substrates identified in KB-3-1 adenocarcinoma cell line, qHTS therapeutic library screen (AID 1346986); note: nearly all actives have a fitted effect of over 60% in size;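 note: potency is the fitted concentration of half-maximal effect; potency is for cytotoxicity meaning loss of cell viability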
Outline: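 Using luminescence to quantify ATP, parental and P-gp-overexpressing KB cells were compared after 72 h compound titration. KB-8-5-11 was also run with the P-gp inhibitor tariquidar.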

[7] = Identifying Small Molecule Inhibitors of Pancreatic Cancer Stem Cells (A278, Adherent) (AID 1259361);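 note: viability read after 48 h compound exposure; nearly all actives have a fitted effect of over 35% in size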
Outline: as §1

[8] = qHTS assay to identify small molecule inhibitors of chordoma cells - UCH-1 (AID 1259355); note: nearly all actives have a fitted effect of over 55% in size
Outline: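 A 48hr growth-inhibition format: each drug tested at 15 concentrations together with added auranofin, camptothecin, doxorubicin, rubitecan and topotecan, with cell viability quantified as CellTiter-Glo luminescence.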

[9] = qHTS assay to identify small molecule inhibitors of chordoma cells - UCH-2 (AID 1259356); note: series mostly up to about 46 µM

In the case of `NC(=O)c1ccc(-c2nc(-c3ccc4c(c3)OCCO4)c(-c3ccccn3)[nH]2)cc1`, the Potency [1] was “inactive”.

In the case of `CCC(=O)N[C@H]1CC[C@H](C(=O)N(C)c2ccc(-c3nc4ccccc4o3)cc2)C1`, the Potency [2] was 14.8 µM (active), the Potency [3] was 3.72 µM (active) and the Potency [4] was 18.7 µM (active).

With `C[C@]12CCC(=O)C=C1CC[C@@H]1[C@@H]2[C@@H](O)C[C@@]2(C)[C@H]1CC[C@]2(O)C(=O)CO` the Potency [2] was “inactive” and the Potency [4] was “inactive”.

With `COc1ccc(-c2oc3cc(OC)ccc3c2C(=O)c2ccc(C#N)cc2)cc1` the Potency [5] was “inactive”, the Potency [4] was “inactive” and the Potency [6] was “inactive”.

For `CC[C@H](Nc1ncnc2nc[nH]c12)c1nc2cccc(F)c2c(=O)n1-c1ccccc1`, the Potency [5] was 2.96 µM (active), the IC50 (viability decrease) [7] was 20.9 µM (active) and the outcome [6] was “inactive [at 9.29 µM]”.

For `CN(C)C(=O)c1ccc(S(=O)(=O)c2ccc(NC(=O)[C@@](C)(O)C(F)(F)F)c(Cl)c2)cc1`, the Potency [1] was “inactive”.

For `COc1cc(Nc2ncc3c(n2)-c2ccc(Cl)cc2C(c2c(F)cccc2OC)=NC3)ccc1C(=O)O`, the Potency [5] was 0.059 µM (active), the Potency [4] was “inactive” and the Potency [6] was 103 nM (active).

In the case of `COc1ccc(C2=N[C@H](c3ccc(Cl)cc3)[C@H](c3ccc(Cl)cc3)N2C(=O)N2CCNC(=O)C2)c(OC(C)C)c1`, the Potency [5] was 16.6 µM (active), the Potency [4] was “inactive” and the IC50 (viability decrease) [7] was 18.7 µM (active).

In the case of `Cc1c(CCOc2ccc(C(=O)O)cc2)c2cc(Cl)ccc2n1C(c1ccccc1)c1ccccc1`, the Potency [5] was 10.5 µM (active), the Potency [4] was “inactive” and the IC50 (viability decrease) [7] was “inactive”.

In the case of `Cc1oncc1C(=O)Nc1ccc(C(F)(F)F)cc1`, the Potency [8] was “inactive”, the outcome [9] was “inactive” and the Potency [2] was “inactive”. For the same molecule, the IC50 (viability decrease) [7] was 11.8 µM (active).

In the case of `O=C(O)c1ccc(-c2c[nH]c3ccc(-c4ccccc4)cc23)cc1C1CCCC1`, the Potency [2] was “inactive”, the Potency [1] was “inactive” and the Potency [4] was “inactive”.

For `CC(C)(Sc1ccc(CCN(CCCCC2CCCCC2)C(=O)NC2CCCCC2)cc1)C(=O)O`, the Potency [5] was 18.7 µM (active), the Potency [4] was “inactive” and the IC50 (viability decrease) [7] was “inactive”. For the same molecule, the Potency [6] was “inactive”.

For `CS(=O)(=O)Oc1ccc2c(NC(N)=O)c(C(=O)c3ccc(Cl)cc3Cl)oc2c1`, the Potency [2] was 11.8 µM (active), the Potency [1] was “inactive” and the Potency [4] was “inactive”.
